This is part of a sample that, as a whole, favours compounds with a hit. Of some 79,000 tested, about 15% had one in any assay. The source made the active and inactive calls. Cut-off read from the data, not from the text of the source: active = growth inhibition above about 70%; inactive = the rest.
Experiment: NCI Yeast Anticancer Drug Screen. Data for the cln2 rad14 strain (AID 165);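 note: 0% = growth equal to vehicle treated cultures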
Details: S. cerevisiae cln2 rad14 strain, active compounds read high; at 50.0 µM unless noted
In short: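 Each compound was tested on cln2 rad14 yeast. Inhibition of growth was calculated against vehicle-exposed controls.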

Row | Compound | growth inhibition
1 | OCC1C(CO)C2CC1C1N=NN(c3ccccc3)C21 (stereo not given) | -11.9% (inactive)
2 | CCCCC(CC)OC(=O)c1ccccc1C (stereo not given) | -30.9% (inactive)
3 | OCCCCCSc1ccccc1 | 1.95% (inactive)
4 | CN(C=O)c1c(F)cc(N=Nc2ccccc2)cc1F | -16.1% (inactive)
5 | Cn1ccnc1C(O)(c1nccn1C)c1nccn1C | 19.1% (inactive)
6 | CCCCN=C(N)C(N)=NCCCC | -28.3% (inactive)
7 | COc1ccc2nc3cc(Cl)ccc3c(Nc3ccccc3-c3ccccc3Nc3c4ccc(Cl)cc4nc4ccc(OC)cc34)c2c1 | 17.5% (inactive)
8 | CCOC(=O)CON=c1c2ccccc2ccc2ccccc12 | 3.4% (inactive)
9 | O=C1CSC(c2ccc(F)cc2F)N1c1nncs1 (stereo not given) | -35.2% (inactive)
10 | O=C(O)c1cc(C(=O)C(=O)c2cc(C(=O)O)c(O)c3ccccc23)c2ccccc2c1O | -0.4% (inactive)
11 | Cc1ccc(S(=O)(=O)OCCOCCOS(=O)(=O)c2ccc(C)cc2)cc1 | 4% (inactive)
12 | CCCCN(CCCC)C(=N)c1ccccc1C | -23.6% (inactive)
13 | CCCCC(Sc1nn(C2OC(COC(=O)c3ccccc3)C(OC(=O)c3ccccc3)C2OC(=O)c2ccccc2)c(=O)[nH]c1=O)C(=O)OCC (stereo not given) | -33.4% (inactive)
14 | CC(=O)N1C(=O)CC23c4cccc([N+](=O)[O-])c4C(=O)N2CCCN13 (stereo not given) | 10.6% (inactive)
15 | CCN(CC)CCOC(=O)c1ccc(NC(=O)OCCOCCOC(=O)Nc2ccc(C(=O)OCCN(CC)CC)cc2)cc1 | -1.1% (inactive)
16 | O=C1OC(OC2CCCCC2)(c2ccccc2)c2ccccc21 (stereo not given) | -23.5% (inactive)
17 | ClB1NB(Cl)NB(Cl)N1 | -7% (inactive)
18 | CCOC(=O)c1cc2c(-c3ccccc3)c(-c3ccccc3)c(-c3ccccc3)c(-c3ccccc3)n2n1 | 31.9% (inactive)
19 | COc1ccccc1N=Nc1c(O)n(-c2ccccc2)c(=S)n(-c2ccccc2)c1=O | -9.3% (inactive)
20 | COc1ccc(C(=O)/C=C/c2ccc(OCC#N)cc2)cc1OC | -30.2% (inactive)

Row | Compound | growth inhibition
21 | C/C(=N/O)c1ccncc1 | 11.2% (inactive)
22 | COc1cccc(/C=C/c2cnc3ccccc3n2)c1OC | 10.7% (inactive)
23 | CCc1ccc2nccc(NCCCN(C)C)c2c1[N+](=O)[O-] | 15.2% (inactive)
24 | CCOC(=O)C(=O)/C(=C/N1C(=O)CC(=O)NC1=S)C(=O)OCC | -13.9% (inactive)
25 | CCOC(=O)NNC(=O)Nc1ccc(O[Si](C)(C)C)cc1 | 17.1% (inactive)
26 | NC(=O)C1OCOC2C(CO)OCOC12 (stereo not given) | -52.1% (inactive)
27 | O=C(c1ccccc1)C(Oc1ccccc1)c1ccccc1 (stereo not given) | 36% (inactive)
28 | NC(=O)CSCC(N)=O | 6.05% (inactive)
29 | COc1ccc(/C=C2\C(=O)Nc3ccccc32)cc1OC | -10.4% (inactive)
30 | Cc1cc(C)nc(NS(=O)(=O)c2ccc(NC(=O)c3ccc(Cl)c4c(Nc5ccc(S(=O)(=O)N=C(N)N)cc5)c5ccccc5nc34)cc2)n1 | 29.7% (inactive)
31 | CC(C)(C)C(=O)Oc1ccc([N+](=O)[O-])cc1 | -30.4% (inactive)
32 | Oc1ccc2ccccc2c1/C=C/c1ccc2c(Br)cc(Br)c(O)c2n1 | 38% (inactive)
33 | CCCCCCCCC(=O)NCO | -3.4% (inactive)
34 | Cc1c(NC(=S)NC(=O)c2ccc([N+](=O)[O-])cc2)c(=O)n(-c2ccccc2)n1C | 17.9% (inactive)
35 | COc1cc2c(c(OC)c1OC)-c1ccc(SC)c(=O)cc1[C@@H](NC(=O)CCl)CC2 | 6.85% (inactive)
36 | CN1C=C(C(N)=O)Cc2ccsc21 | -8.95% (inactive)
37 | CC1=CC(=C2C=C(C)C(=O)C(C)=C2)C=C(C)C1=O | -0.25% (inactive)
38 | COC(=O)c1ccc(SCCC(=O)CN2C(=O)c3ccccc3C2=O)cc1 | 23.1% (inactive)
39 | CCCCN(CCCC)CC(C(=O)Nc1ccc([N+](=O)[O-])cc1[N+](=O)[O-])/C(C)=N\NC(=S)NN (stereo not given) | 24.8% (inactive)
40 | Cc1cc2c(cc1Cl)SC(NNC1=NCCN1)=NS2(=O)=O | -2.25% (inactive)

Experiment: NCI Yeast Anticancer Drug Screen. Data for the bub3 strain (AID 167)
Details: S. cerevisiae bub3 mutant strain, active compounds read high; at 50.0 µM unless noted
In short: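 Compounds were applied to a genetically altered yeast strain carrying a cell-cycle control defect. Growth inhibition was scored against vehicle-treated controls.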

Row | Compound | growth inhibition
41 | OCC1C(CO)C2CC1C1N=NN(c3ccccc3)C21 (stereo not given) | -0.35% (inactive)
42 | CCCCC(CC)OC(=O)c1ccccc1C (stereo not given) | -1.4% (inactive)
43 | OCCCCCSc1ccccc1 | -11.1% (inactive)
44 | CN(C=O)c1c(F)cc(N=Nc2ccccc2)cc1F | 2.25% (inactive)
45 | Cn1ccnc1C(O)(c1nccn1C)c1nccn1C | -8.35% (inactive)
46 | CCCCN=C(N)C(N)=NCCCC | 0.5% (inactive)
47 | COc1ccc2nc3cc(Cl)ccc3c(Nc3ccccc3-c3ccccc3Nc3c4ccc(Cl)cc4nc4ccc(OC)cc34)c2c1 | 2.1% (inactive)
48 | CCOC(=O)CON=c1c2ccccc2ccc2ccccc12 | -10.2% (inactive)
49 | O=C1CSC(c2ccc(F)cc2F)N1c1nncs1 (stereo not given) | -23.8% (inactive)
50 | O=C(O)c1cc(C(=O)C(=O)c2cc(C(=O)O)c(O)c3ccccc23)c2ccccc2c1O | -17.9% (inactive)
51 | Cc1ccc(S(=O)(=O)OCCOCCOS(=O)(=O)c2ccc(C)cc2)cc1 | 18.9% (inactive)
52 | CCCCN(CCCC)C(=N)c1ccccc1C | 1.55% (inactive)
53 | CCCCC(Sc1nn(C2OC(COC(=O)c3ccccc3)C(OC(=O)c3ccccc3)C2OC(=O)c2ccccc2)c(=O)[nH]c1=O)C(=O)OCC (stereo not given) | -4.7% (inactive)
54 | CC(=O)N1C(=O)CC23c4cccc([N+](=O)[O-])c4C(=O)N2CCCN13 (stereo not given) | -21.8% (inactive)
55 | CCN(CC)CCOC(=O)c1ccc(NC(=O)OCCOCCOC(=O)Nc2ccc(C(=O)OCCN(CC)CC)cc2)cc1 | -3.1% (inactive)
56 | O=C1OC(OC2CCCCC2)(c2ccccc2)c2ccccc21 (stereo not given) | -1.65% (inactive)
57 | ClB1NB(Cl)NB(Cl)N1 | -11.9% (inactive)
58 | CCOC(=O)c1cc2c(-c3ccccc3)c(-c3ccccc3)c(-c3ccccc3)c(-c3ccccc3)n2n1 | -1.45% (inactive)
59 | COc1ccccc1N=Nc1c(O)n(-c2ccccc2)c(=S)n(-c2ccccc2)c1=O | -2.85% (inactive)
60 | COc1ccc(C(=O)/C=C/c2ccc(OCC#N)cc2)cc1OC | -33% (inactive)

Row | Compound | growth inhibition
61 | C/C(=N/O)c1ccncc1 | 16.1% (inactive)
62 | COc1cccc(/C=C/c2cnc3ccccc3n2)c1OC | -6.7% (inactive)
63 | CCc1ccc2nccc(NCCCN(C)C)c2c1[N+](=O)[O-] | -17.7% (inactive)
64 | CCOC(=O)C(=O)/C(=C/N1C(=O)CC(=O)NC1=S)C(=O)OCC | -34.9% (inactive)
65 | CCOC(=O)NNC(=O)Nc1ccc(O[Si](C)(C)C)cc1 | 9.75% (inactive)
66 | NC(=O)C1OCOC2C(CO)OCOC12 (stereo not given) | -7.4% (inactive)
67 | O=C(c1ccccc1)C(Oc1ccccc1)c1ccccc1 (stereo not given) | 6.9% (inactive)
68 | NC(=O)CSCC(N)=O | -2.75% (inactive)
69 | COc1ccc(/C=C2\C(=O)Nc3ccccc32)cc1OC | -1.95% (inactive)
70 | Cc1cc(C)nc(NS(=O)(=O)c2ccc(NC(=O)c3ccc(Cl)c4c(Nc5ccc(S(=O)(=O)N=C(N)N)cc5)c5ccccc5nc34)cc2)n1 | 23.2% (inactive)
71 | CC(C)(C)C(=O)Oc1ccc([N+](=O)[O-])cc1 | -33.1% (inactive)
72 | Oc1ccc2ccccc2c1/C=C/c1ccc2c(Br)cc(Br)c(O)c2n1 | 64.9% (inactive)
73 | CCCCCCCCC(=O)NCO | -25.6% (inactive)
74 | Cc1c(NC(=S)NC(=O)c2ccc([N+](=O)[O-])cc2)c(=O)n(-c2ccccc2)n1C | 32.9% (inactive)
75 | COc1cc2c(c(OC)c1OC)-c1ccc(SC)c(=O)cc1[C@@H](NC(=O)CCl)CC2 | 16.6% (inactive)
76 | CN1C=C(C(N)=O)Cc2ccsc21 | -17.1% (inactive)
77 | CC1=CC(=C2C=C(C)C(=O)C(C)=C2)C=C(C)C1=O | 4.25% (inactive)
78 | COC(=O)c1ccc(SCCC(=O)CN2C(=O)c3ccccc3C2=O)cc1 | 4.1% (inactive)
79 | CCCCN(CCCC)CC(C(=O)Nc1ccc([N+](=O)[O-])cc1[N+](=O)[O-])/C(C)=N\NC(=S)NN (stereo not given) | 16.2% (inactive)
80 | Cc1cc2c(cc1Cl)SC(NNC1=NCCN1)=NS2(=O)=O | -17.9% (inactive)
